Activity calls are given as the source filed them. Rule for the calls: active = hit-call score of the fitted dose curve at least 0.9, where 1 is the maximum; inactive = score below 0.9.
Assays:
Settings in all cases: mRNA level, 48 h; actives raise or lower the signal
HGF (gene 3082) = assay: LTEA_HepaRG_HGF: Life Technologies and Expression Analysis (LTEA) Assay for Hepatocyte Growth Facto (HGF) using HepaRG (AID 2283505)
Method in brief: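 HepaRG, 48 h dosing, 8-pt half-log series from 100 uM in 0.5% DMSO, duplicates. Readout: TaqMan qRT-PCR of HGF mRNA, housekeeping-normalized; bidirectional curve fit vs DMSO baseline.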

[1] = read-out: Insulin Like Growth Factor 1 (IGF1), IGF1 (gene 3479); assay: LTEA_HepaRG_IGF1: Life Technologies and Expression Analysis (LTEA) Assay for Insulin Like Growth Factor 1 (IGF1) using HepaRG (AID 2283506)
Method in brief: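 HepaRG, plated 48 h, then switched to serum-free induction media; test chemical 8-pt half-log from 100 uM (0.5% DMSO), duplicate, 48 h. Lysis in RLT, TaqMan qRT-PCR, norm. ACTB/GAPDH/POLR2A. Bidirectional fit vs DMSO.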

[2] = read-out: Intercellular Adhesion Molecule 1 (ICAM1), ICAM1 (gene 3383); assay: LTEA_HepaRG_ICAM1: Life Technologies and Expression Analysis (LTEA) Assay for Intercellular Adhesion Molecule 1 (ICAM1) using HepaRG (AID 2283507)
Method in brief: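 HepaRG, 48 h exposure, 8-pt half-log series from 100 uM, 0.5% DMSO vehicle, duplicates. Readout: TaqMan qRT-PCR mRNA, housekeeping-normalized (ACTB/GAPDH/POLR2A). Bidirectional curve fit vs DMSO baseline.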

[3] = read-out: Insulin-like growth factor-binding protein 1 (IGFBP1), IGFBP1 (gene 3484); assay: LTEA_HepaRG_IGFBP1: Life Technologies and Expression Analysis (LTEA) Assay for Insulin-like growth factor-binding protein 1 (IGFBP1) using HepaRG (AID 2283508)
Method in brief: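 qRT-PCR mRNA read-out (TaqMan, Fluidigm array), normalised to three housekeeping genes; HepaRG cells, 48 h exposure, 8-pt half-log series from 100 uM, 0.5% DMSO vehicle; bidirectional curve fit vs DMSO baseline.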

[4] = read-out: Interleukin 6 (IL6), IL6 (gene 3569); assay: LTEA_HepaRG_IL6: Life Technologies and Expression Analysis (LTEA) Assay for Interleukin 6 (IL6) using HepaRG (AID 2283509)
Method in brief: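 HepaRG cells exposed in duplicate for 48 h to eight half-log concentrations, top 100 uM, in 0.5% DMSO serum-free induction medium. mRNA measured by qRT-PCR, normalized to ACTB, GAPDH and POLR2A. Bidirectional fit versus DMSO.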

[5] = read-out: Interleukin 6 Receptor (IL6R), IL6R (gene 3570); assay: LTEA_HepaRG_IL6R: Life Technologies and Expression Analysis (LTEA) Assay for Interleukin 6 Receptor (IL6R) using HepaRG (AID 2283510);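 for AC50: differentiated human HepaRG liver cells in serum-free induction medium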
Method in brief: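 Readout is IL6R transcript level by TaqMan qRT-PCR, normalized to three housekeeping genes and fitted bidirectionally against 0.5% DMSO controls. Human HepaRG cells received chemicals for 48 h in serum-free induction medium, highest concentration 100 uM.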

[6] = read-out: Potassium channel subfamily K member 1 (KCNK1), KCNK1 (gene 3775); assay: LTEA_HepaRG_KCNK1: Life Technologies and Expression Analysis (LTEA) Assay for Potassium channel subfamily K member 1 (KCNK1) using HepaRG (AID 2283511)
Method in brief: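 Differentiated HepaRG cells, 48 h exposure in serum-free induction medium with 0.5% DMSO; 8 concentrations, half-log from 100 uM, duplicate. KCNK1 mRNA by qRT-PCR, normalized to ACTB, GAPDH, POLR2A; bidirectional fit vs DMSO.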

[7] = read-out: Keratin 19 (KRT19), KRT19 (gene 3880); assay: LTEA_HepaRG_KRT19: Life Technologies and Expression Analysis (LTEA) Assay for Keratin 19 (KRT19) using HepaRG (AID 2283512)
Method in brief: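 HepaRG, 48 h chemical exposure, 8-pt half-log CRC from 100 uM, 0.5% DMSO vehicle, duplicates. Readout: TaqMan qRT-PCR of KRT19 mRNA, housekeeping-normalized (ACTB/GAPDH/POLR2A). Bidirectional fit vs DMSO baseline.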

[8] = read-out: JUN Transcription Factor, JUN (gene 3725); assay: LTEA_HepaRG_JUN: Life Technologies and Expression Analysis (LTEA) Assay for JUN Transcription Factor using HepaRG (AID 2283513)
Method in brief: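 Cells plated 48 h, medium switched to serum-free induction medium, then dosed 48 h (100 uM top, half-log dilutions, 0.5% DMSO). RNA isolated; JUN measured by qRT-PCR against three housekeeping genes; gain or loss fitted relative to DMSO.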

[9] = read-out: Lipase C (LIPC), LIPC (gene 3990); assay: LTEA_HepaRG_LIPC: Life Technologies and Expression Analysis (LTEA) Assay for Lipase C (LIPC) using HepaRG (AID 2283514)
Method in brief: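 HepaRG cells, 48 h after plating, treated in duplicate for 48 h in serum-free induction medium over 8 half-log concentrations from 100 uM, 0.5% DMSO. LIPC mRNA by TaqMan qRT-PCR normalized to ACTB/GAPDH/POLR2A; bidirectional fit versus DMSO.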

| SMILES | outcome (HGF (gene 3082)) | outcome [1] | outcome [2] | outcome [3] | outcome [4] | outcome [5] | outcome [6] | outcome [7] | outcome [8] | outcome [9] | AC50 [1] | AC50 [3] | AC50 [7] | AC50 (HGF (gene 3082)) | AC50 [5] | AC50 [2] | AC50 [4] | AC50 [9] |
| --- | --- | --- | --- | --- | --- | --- | --- | --- | --- | --- | --- | --- | --- | --- | --- | --- | --- | --- |
| C=CN1CCCC1=O | inactive | inactive | inactive | inactive | inactive | inactive | inactive | inactive | inactive | inactive |  |  |  |  |  |  |  |  |
| O=C1CN(N=Cc2ccc([N+](=O)[O-])o2)C(=O)N1 |  |  | inactive |  | inactive | inactive | inactive |  | inactive | inactive | 50 µM (active) | 33.4 µM (active) | 88.7 µM (active) |  |  |  |  |  |
| Cn1cc[nH]c1=S |  | inactive | inactive | inactive | inactive | inactive | inactive | inactive | inactive | inactive |  |  |  |  |  |  |  |  |
| Cn1c(=O)c2[nH]cnc2n(C)c1=O | inactive | inactive |  |  | inactive | inactive | inactive | inactive | inactive | inactive |  |  |  |  |  |  |  |  |
| CCCCCCCC1CCC(=O)O1 (centres undefined) |  | inactive | inactive | inactive | inactive | inactive | inactive | inactive | inactive | inactive |  |  |  |  |  |  |  |  |
| O=C(O)c1cccc(C[C@@H]2COc3ccc(OCc4nc5cc(F)ccc5s4)cc3[C@@H]2O)c1 |  | inactive | inactive | inactive | inactive |  | inactive | inactive | inactive | inactive |  |  |  | 50 µM (active) | 50 µM (active) |  |  |  |
| O=S(=O)(O)c1ccc(N=Nc2c(O)ccc3cc(S(=O)(=O)O)ccc23)cc1 | inactive | inactive | inactive | inactive | inactive | inactive | inactive | inactive | inactive | inactive |  |  |  |  |  |  |  |  |
| Cc1ncc([C@@H](CCCCCCc2ccc3c(n2)NCCC3)CC(=O)O)cn1 | inactive | inactive | inactive | inactive | inactive | inactive | inactive | inactive | inactive | inactive |  |  |  |  |  |  |  |  |
| CC(=O)c1ccccc1 | inactive | inactive | inactive | inactive | inactive | inactive | inactive | inactive | inactive | inactive |  |  |  |  |  |  |  |  |
| CC(C)C(=O)Nc1ccc([N+](=O)[O-])c(C(F)(F)F)c1 |  |  |  |  |  | inactive | inactive |  | inactive |  | 37.8 µM (active) | 66.7 µM (active) | 23.5 µM (active) | 66.9 µM (active) |  | 87.3 µM (active) | 85 µM (active) | 55.5 µM (active) |
| c1ccc2c(c1)-c1cccc3c1c-2cc1ccccc13 |  |  | inactive |  | inactive |  | inactive |  | inactive |  | 16 µM (active) | 2.54 µM (active) | 1.4 µM (active) | 50 µM (active) | 11.1 µM (active) |  |  | 13.3 µM (active) |
| O=C(O)[C@H](O)[C@@H](O)C(=O)O | inactive | inactive | inactive | inactive | inactive | inactive | inactive | inactive | inactive | inactive |  |  |  |  |  |  |  |  |
| CCCCCCCCCCCCCCO | inactive | inactive | inactive | inactive | inactive | inactive | inactive | inactive | inactive | inactive |  |  |  |  |  |  |  |  |
| COc1cc2c(c(OC)c1OC)-c1ccc(OC)c(=O)cc1[C@@H](NC(C)=O)CC2 | inactive |  | inactive |  |  |  | inactive | inactive | inactive |  | 0.123 µM (active) | 0.584 µM (active) |  |  | 0.432 µM (active) |  | 0.144 µM (active) | 0.301 µM (active) |
| CCCC(CCC)C(=O)O |  | inactive | inactive | inactive | inactive | inactive | inactive | inactive | inactive | inactive |  |  |  |  |  |  |  |  |
| CNC(C)=O | inactive | inactive | inactive | inactive | inactive | inactive | inactive | inactive | inactive | inactive |  |  |  |  |  |  |  |  |
| CCCCCCCC/C=C\CCCCCCCC(=O)OC[C@@H](O)[C@H]1OC[C@H](O)[C@H]1O | inactive | inactive | inactive | inactive | inactive | inactive | inactive | inactive | inactive | inactive |  |  |  |  |  |  |  |  |
| OC(Cn1cncn1)(Cn1cncn1)c1ccc(F)cc1F | inactive | inactive | inactive | inactive | inactive | inactive | inactive | inactive | inactive | inactive |  |  |  |  |  |  |  |  |
